One assay deals with T1, Tyrosyl-tRNA synthetase, putative (Trypanosoma cruzi (strain CL Brener)) (UniProt Q4DSP6).
T1 sequence (whole entry): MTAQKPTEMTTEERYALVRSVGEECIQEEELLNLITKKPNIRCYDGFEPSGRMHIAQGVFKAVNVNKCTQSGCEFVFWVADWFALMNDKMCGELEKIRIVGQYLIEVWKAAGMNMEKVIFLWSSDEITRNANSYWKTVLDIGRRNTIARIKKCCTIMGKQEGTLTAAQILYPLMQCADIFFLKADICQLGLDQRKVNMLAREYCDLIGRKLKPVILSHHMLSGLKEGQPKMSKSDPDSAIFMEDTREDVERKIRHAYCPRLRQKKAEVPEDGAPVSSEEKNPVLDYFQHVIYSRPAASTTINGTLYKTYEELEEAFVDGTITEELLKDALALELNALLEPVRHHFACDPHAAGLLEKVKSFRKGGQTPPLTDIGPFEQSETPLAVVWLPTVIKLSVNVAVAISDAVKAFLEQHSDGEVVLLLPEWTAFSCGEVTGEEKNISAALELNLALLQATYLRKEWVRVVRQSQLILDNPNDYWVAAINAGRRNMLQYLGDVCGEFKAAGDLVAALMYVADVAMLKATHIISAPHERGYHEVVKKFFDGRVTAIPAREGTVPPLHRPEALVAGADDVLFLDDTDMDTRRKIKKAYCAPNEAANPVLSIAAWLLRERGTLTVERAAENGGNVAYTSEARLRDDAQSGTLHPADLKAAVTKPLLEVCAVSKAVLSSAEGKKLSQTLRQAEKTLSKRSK
Description: Trypanosoma cruzi tyrosyl tRNA synthetase (TcYRS) SOP. In kind it is functional. Details: scale not given: direction of the effect not stated beside the values. Conditions: 30 µM.
Chromo domain-containing protein 1 (Saccharomyces cerevisiae (strain ATCC 204508 / S288c) (Baker's yeast)), sequence (P32657 whole entry, the tested form may be a part): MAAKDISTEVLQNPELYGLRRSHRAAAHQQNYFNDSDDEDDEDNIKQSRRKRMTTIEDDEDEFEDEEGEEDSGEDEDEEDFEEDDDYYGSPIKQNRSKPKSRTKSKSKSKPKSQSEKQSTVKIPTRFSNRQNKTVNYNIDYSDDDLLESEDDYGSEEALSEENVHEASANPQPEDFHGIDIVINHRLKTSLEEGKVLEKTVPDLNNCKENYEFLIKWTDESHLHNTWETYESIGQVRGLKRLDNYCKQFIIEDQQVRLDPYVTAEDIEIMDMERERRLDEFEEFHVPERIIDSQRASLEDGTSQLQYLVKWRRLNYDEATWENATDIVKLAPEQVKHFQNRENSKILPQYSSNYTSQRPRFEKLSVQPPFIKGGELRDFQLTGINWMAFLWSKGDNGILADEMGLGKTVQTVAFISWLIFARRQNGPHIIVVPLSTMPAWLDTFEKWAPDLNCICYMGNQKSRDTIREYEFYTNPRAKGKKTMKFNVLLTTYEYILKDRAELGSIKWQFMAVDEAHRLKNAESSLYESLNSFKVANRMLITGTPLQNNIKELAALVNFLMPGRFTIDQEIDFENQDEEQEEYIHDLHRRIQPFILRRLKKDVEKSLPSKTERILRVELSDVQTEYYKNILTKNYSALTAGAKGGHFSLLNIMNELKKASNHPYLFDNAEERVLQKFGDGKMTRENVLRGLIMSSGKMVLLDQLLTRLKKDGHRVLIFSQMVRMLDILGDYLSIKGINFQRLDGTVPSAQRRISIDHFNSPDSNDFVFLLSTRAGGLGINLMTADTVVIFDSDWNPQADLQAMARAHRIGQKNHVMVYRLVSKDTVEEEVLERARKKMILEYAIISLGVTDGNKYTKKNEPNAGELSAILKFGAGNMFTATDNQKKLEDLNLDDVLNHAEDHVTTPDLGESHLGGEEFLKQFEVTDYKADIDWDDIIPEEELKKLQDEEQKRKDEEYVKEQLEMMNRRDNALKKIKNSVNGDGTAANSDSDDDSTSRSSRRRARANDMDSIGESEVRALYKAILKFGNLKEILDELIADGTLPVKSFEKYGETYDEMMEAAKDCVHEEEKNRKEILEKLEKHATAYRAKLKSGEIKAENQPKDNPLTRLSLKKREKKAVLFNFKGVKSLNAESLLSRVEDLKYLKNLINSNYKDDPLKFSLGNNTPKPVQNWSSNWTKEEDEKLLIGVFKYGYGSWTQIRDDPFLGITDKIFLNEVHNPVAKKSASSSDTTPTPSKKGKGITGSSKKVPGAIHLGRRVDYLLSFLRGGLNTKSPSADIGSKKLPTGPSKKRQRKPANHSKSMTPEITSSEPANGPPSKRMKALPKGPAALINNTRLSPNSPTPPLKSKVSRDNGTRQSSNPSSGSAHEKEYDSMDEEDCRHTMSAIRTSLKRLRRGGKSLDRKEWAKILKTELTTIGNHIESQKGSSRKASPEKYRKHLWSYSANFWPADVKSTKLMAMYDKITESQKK
`CNC(=O)CS(=O)(=O)Cc1coc(-c2ccc(OC)cc2)n1`: the Percent Effect is -4.88%.

As for `CC(C)CS(=O)(=O)CC(=O)N(C)Cc1ccc(OC(F)F)cc1`, the Percent Effect was determined as 9.76%. On the same count and under the same terms, the result for `CN(Cc1ccccn1)C1COC2(CCN(Cc3cccnc3)CC2)C1` (stereo not drawn) reads 16.7%.

For `COc1ccc(C2=C(C)C(N3CCc4ccccc4C3)=NS2(=O)=O)cc1`, the Percent Effect was -39.7%.

`Cn1c(C2CC2)nc2c1CCN(CC(=O)Nc1nncs1)C2`: the Percent Effect was 7.32%. Same read-out and setting: then `Cc1cccc(CN2CCN(Cc3ccccc3)CC(O)C2)n1` (stereo not drawn), with 19.5%; and `CCn1cc(CN2CCCN(C(=O)C3=NN(C)C(=O)CC3)CC2)cn1`, with 0%. Still for that read-out and setting: then `O=C(CN1CCc2cncnc2C1)NCCOc1ccccc1`, with 25.9%; and `Cc1ncsc1C(=O)N(C)CCc1ccncc1`, with 4.88%; and `N#Cc1cccc(CS(=O)(=O)NCC(O)Cc2ccccc2)c1` (stereo not drawn), with 3.7%. In the case of `Cc1ccc(-c2nc(CN3CCc4nn(C)c(=O)cc4C3)co2)cc1`, the Percent Effect came to 13.6%. In the case of `Cc1cc(C)n(CC2CCCN2CC(=O)N(C)C)n1` (stereo not drawn), the Percent Effect came out at 1.24%. In the case of `CN(C)S(=O)(=O)N1CCC(Oc2ccc(C#N)cc2)CC1`, the Percent Effect turned out to be 2.56%.

`CC(C)c1cc(NC(=O)CN2CCc3cncnc3C2)on1`: the Percent Effect was 21.9%. The same measure, in the same setting: then `CCc1nc(CN(Cc2cccs2)CC2CCCO2)no1` (stereo not drawn), with 5.06%; and `CCCN1CC(C(=O)Nc2ccccn2)CC1=O` (stereo not drawn), with 7.32%; and `Cc1cnn(CCNCc2ccc(F)cc2Cl)c1`, with 13.4%.

Turning to `O=C(c1ccn(-c2cccc(F)c2)n1)N1CCCC(n2cccn2)C1` (stereo not drawn), the Percent Effect came to 7.06%.

For `N#Cc1ccnc(N2CCN(C(=O)Cc3ccc4c(c3)CCO4)CC2)c1`, the Percent Effect worked out at 19.5%.

The next assay concerns the target Chromo domain-containing protein 1 (Saccharomyces cerevisiae (strain ATCC 204508 / S288c) (Baker's yeast)) (UniProt P32657). Description: ScCHD-1 Enzyme Inhibition Assay. In kind it is functional. Set-up: scale not given: in the data most compounds retested in dose-response had high values. Conditions: 30 µM.
Regarding `CCn1nc(C(=O)N2CCCC(n3cncn3)C2)ccc1=O` (stereo not drawn), the Percent Effect was -10.3%.

For `CNc1nc(C)c(C(=O)N2CCCCC2CN2CCCCCC2)s1` (stereo not drawn), the Percent Effect is -9.37%.

On to `CCOCC(=O)N1C[C@@H](O)[C@H](N(C)Cc2ccc(OC)cc2)C1`, for which the Percent Effect is -14.5%. Still for that read-out and setting: the result for `c1cnc(NCc2ncn3c2CN(Cc2cccnc2)CCC3)nc1` reads -0.718%; that for `O=C1CCSCC(C(=O)N2CCOCC2)N1` (stereo not drawn), 0.585%; that for `O=C(COCc1nc(-c2ccncc2)no1)N1CCCCCC1`, 120%. For `CCc1csc(C2CCCN(C(=O)c3cnn(CC)c3)C2)n1` (stereo not drawn), the Percent Effect was -7.82%. The same measure, in the same setting: the result for `COc1ccc(CCC(=O)Nc2cccnc2N2CCCC2)cc1Br` reads -2.84%; that for `CC(=O)c1ccc(N2CCCC(CO)(CCOc3ccccc3)C2)nc1` (stereo not drawn), -2.3%.

Regarding `c1cncc(C2COC3(CCN(CC4CC4)CC3)C2)c1` (stereo not drawn), the Percent Effect is -3.69%.

In the case of `Cc1ccc2c(n1)N(CCn1cccn1)CCN(C(=O)NC1CC1)C2`, the Percent Effect is -4.31%. On the same count and under the same terms, then `Cc1cnn(C2CCCN(C(=O)c3cnc4ccccc4n3)C2)c1` (stereo not drawn), with -3.95%; and `CCCc1cc(=O)n(CC(N)=O)c(-n2nc(C)cc2C)n1`, with -9.6%. Same read-out and setting: then `Cc1cc(C)n(C2CCCN(C(=O)c3cc(C4CC4)on3)C2)n1` (stereo not drawn), with -18.6%; and `Cc1ccc(Nc2nccc(C3CCCN(CC(=O)N(C)C)C3)n2)nc1` (stereo not drawn), with -2.77%.

As for `CC(C)c1cccc(CSc2nnc(CN3CCCC3=O)o2)n1`, the Percent Effect is 0.138%. Same read-out and setting: the result for `N#Cc1ccc(OCCN2CCc3c(ncn3C3CC3)C2)cc1` reads -10.1%; that for `O=C(NCc1nncn1-c1ccccc1)C1CC(=O)N(CC2CC2)C1` (stereo not drawn), -2.19%; that for `CCc1nccn1C1CCCN(C(=O)Cc2n[nH]c3ccccc23)C1` (stereo not drawn), -2.38%. Still for that read-out and setting: the result for `CN(Cc1ccsc1)C(=O)c1cccc(NS(C)(=O)=O)c1` reads -8.96%; that for `CNC(=O)CS(=O)(=O)Cc1coc(-c2ccc(OC)cc2)n1`, -2.91%; that for `CC(C)CS(=O)(=O)CC(=O)N(C)Cc1ccc(OC(F)F)cc1`, -2.02%. Consider `CN(Cc1ccccn1)C1COC2(CCN(Cc3cccnc3)CC2)C1` (stereo not drawn), for which the Percent Effect was -7.71%.

`COc1ccc(C2=C(C)C(N3CCc4ccccc4C3)=NS2(=O)=O)cc1`: the Percent Effect was determined as 79.2%. As for `Cn1c(C2CC2)nc2c1CCN(CC(=O)Nc1nncs1)C2`, the Percent Effect was -5.21%. On the same count and under the same terms, then `Cc1cccc(CN2CCN(Cc3ccccc3)CC(O)C2)n1` (stereo not drawn), with -3.04%; and `CCn1cc(CN2CCCN(C(=O)C3=NN(C)C(=O)CC3)CC2)cn1`, with -17.5%. In the case of `O=C(CN1CCc2cncnc2C1)NCCOc1ccccc1`, the Percent Effect was -2.98%. Regarding `Cc1ncsc1C(=O)N(C)CCc1ccncc1`, the Percent Effect amounted to 5.09%.

Regarding `N#Cc1cccc(CS(=O)(=O)NCC(O)Cc2ccccc2)c1` (stereo not drawn), the Percent Effect is 1.24%. The same measure, in the same setting: the result for `Cc1ccc(-c2nc(CN3CCc4nn(C)c(=O)cc4C3)co2)cc1` reads -6.66%. On to `Cc1cc(C)n(CC2CCCN2CC(=O)N(C)C)n1` (stereo not drawn), for which the Percent Effect is -0.0682%. The same measure, in the same setting: then `CN(C)S(=O)(=O)N1CCC(Oc2ccc(C#N)cc2)CC1`, with -0.203%.

For `CC(C)c1cc(NC(=O)CN2CCc3cncnc3C2)on1`, the Percent Effect is -6.84%. In the case of `CCc1nc(CN(Cc2cccs2)CC2CCCO2)no1` (stereo not drawn), the Percent Effect came to 3.56%. Still for that read-out and setting: then `CCCN1CC(C(=O)Nc2ccccn2)CC1=O` (stereo not drawn), with -4.7%; and `Cc1cnn(CCNCc2ccc(F)cc2Cl)c1`, with 1.6%. The same measure, in the same setting: the result for `O=C(c1ccn(-c2cccc(F)c2)n1)N1CCCC(n2cccn2)C1` (stereo not drawn) reads -16.1%; that for `N#Cc1ccnc(N2CCN(C(=O)Cc3ccc4c(c3)CCO4)CC2)c1`, -11.9%.

For the origin of these results see ChEMBL document CHEMBL3988442, “University of Dundee, Small-Polar-MMV Screening Library” (2021).
